Seven compounds from ChEMBL document CHEMBL1961873, “Compounds: GSK PKIS; Assays: Nanosyn kinase panel” (2012) can be followed below.

Assay [1] addresses Tyrosine-protein kinase Fer (Homo sapiens) (UniProt P16591). As to conditions: at 1 µM.
Assay [2] concerns the target Tyrosine-protein kinase Fes/Fps (Homo sapiens) (UniProt P07332). The following applies: at 0.1 µM.
Assay [3] has the same target. The following applies: at 1 µM.
The target of assay [4] is Fibroblast growth factor receptor 1 (Homo sapiens) (UniProt P11362). The following applies: at 0.1 µM.
The target is the same in assay [5]. The following applies: at 1 µM.
Assay [6] deals with Fibroblast growth factor receptor 2 (Homo sapiens) (UniProt P21802). As to conditions: at 0.1 µM.
The target is the same in assay [7]. As to conditions: at 1 µM.
Assay [8] addresses Fibroblast growth factor receptor 3 (Homo sapiens) (UniProt P22607). The following applies: at 0.1 µM.
Assay [9] has the same target. The following applies: at 1 µM.
Assay [10] concerns the target Fibroblast growth factor receptor 4 (Homo sapiens) (UniProt P22455). As to conditions: at 0.1 µM.
For assay [11] the target is unchanged. The following applies: at 1 µM.
Assay [12] addresses Tyrosine-protein kinase Fgr (Homo sapiens) (UniProt P09769). As to conditions: at 0.1 µM.
For assay [13] the target is unchanged. The following applies: at 1 µM.
In assay [14] the target is Vascular endothelial growth factor receptor 1 (Homo sapiens) (UniProt P17948). The following applies: at 0.1 µM.
Assay [15] has the same target. The following applies: at 1 µM.
The target in assay [16] is Receptor-type tyrosine-protein kinase FLT3 (Homo sapiens) (UniProt P36888). The following applies: at 0.1 µM.
The target is the same in assay [17]. The following applies: at 1 µM.
Assay [18] relates to T1, Receptor-type tyrosine-protein kinase FLT3 (Homo sapiens), P36888 [D835Y].
T1 sequence (whole entry): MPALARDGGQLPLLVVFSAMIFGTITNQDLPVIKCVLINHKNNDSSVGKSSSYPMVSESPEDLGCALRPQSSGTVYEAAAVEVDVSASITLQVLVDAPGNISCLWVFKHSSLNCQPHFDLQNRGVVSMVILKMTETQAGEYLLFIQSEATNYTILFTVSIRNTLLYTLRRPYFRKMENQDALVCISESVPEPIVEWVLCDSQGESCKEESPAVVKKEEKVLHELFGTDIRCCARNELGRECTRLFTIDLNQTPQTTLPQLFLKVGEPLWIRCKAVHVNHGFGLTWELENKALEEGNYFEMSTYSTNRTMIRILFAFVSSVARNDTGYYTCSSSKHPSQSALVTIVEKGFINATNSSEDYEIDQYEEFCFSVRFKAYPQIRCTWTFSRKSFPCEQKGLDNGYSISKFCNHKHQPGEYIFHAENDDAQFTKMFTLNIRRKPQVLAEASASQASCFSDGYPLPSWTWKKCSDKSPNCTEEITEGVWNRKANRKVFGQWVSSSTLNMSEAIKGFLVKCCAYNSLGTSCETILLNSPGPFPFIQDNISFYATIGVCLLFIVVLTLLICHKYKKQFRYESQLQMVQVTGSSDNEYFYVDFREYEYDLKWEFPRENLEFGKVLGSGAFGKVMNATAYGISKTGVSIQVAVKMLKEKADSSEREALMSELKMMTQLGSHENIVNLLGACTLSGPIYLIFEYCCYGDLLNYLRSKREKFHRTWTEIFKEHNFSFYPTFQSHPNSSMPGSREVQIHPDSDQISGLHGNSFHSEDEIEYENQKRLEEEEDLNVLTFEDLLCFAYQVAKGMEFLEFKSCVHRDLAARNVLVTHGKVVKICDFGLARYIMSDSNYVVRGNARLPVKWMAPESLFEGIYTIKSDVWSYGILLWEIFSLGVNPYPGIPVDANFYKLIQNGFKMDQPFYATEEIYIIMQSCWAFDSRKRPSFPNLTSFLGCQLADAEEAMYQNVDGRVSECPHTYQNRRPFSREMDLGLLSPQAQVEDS
The following applies: at 0.1 µM.

Assay [19] deals with Non-receptor tyrosine-protein kinase TYK2 (Homo sapiens) (UniProt P29597). As to conditions: at 1 µM.
Assay [20] addresses T2, Tyrosine-protein kinase receptor TYRO3 (Homo sapiens) (UniProt Q06418).
T2 sequence (whole entry): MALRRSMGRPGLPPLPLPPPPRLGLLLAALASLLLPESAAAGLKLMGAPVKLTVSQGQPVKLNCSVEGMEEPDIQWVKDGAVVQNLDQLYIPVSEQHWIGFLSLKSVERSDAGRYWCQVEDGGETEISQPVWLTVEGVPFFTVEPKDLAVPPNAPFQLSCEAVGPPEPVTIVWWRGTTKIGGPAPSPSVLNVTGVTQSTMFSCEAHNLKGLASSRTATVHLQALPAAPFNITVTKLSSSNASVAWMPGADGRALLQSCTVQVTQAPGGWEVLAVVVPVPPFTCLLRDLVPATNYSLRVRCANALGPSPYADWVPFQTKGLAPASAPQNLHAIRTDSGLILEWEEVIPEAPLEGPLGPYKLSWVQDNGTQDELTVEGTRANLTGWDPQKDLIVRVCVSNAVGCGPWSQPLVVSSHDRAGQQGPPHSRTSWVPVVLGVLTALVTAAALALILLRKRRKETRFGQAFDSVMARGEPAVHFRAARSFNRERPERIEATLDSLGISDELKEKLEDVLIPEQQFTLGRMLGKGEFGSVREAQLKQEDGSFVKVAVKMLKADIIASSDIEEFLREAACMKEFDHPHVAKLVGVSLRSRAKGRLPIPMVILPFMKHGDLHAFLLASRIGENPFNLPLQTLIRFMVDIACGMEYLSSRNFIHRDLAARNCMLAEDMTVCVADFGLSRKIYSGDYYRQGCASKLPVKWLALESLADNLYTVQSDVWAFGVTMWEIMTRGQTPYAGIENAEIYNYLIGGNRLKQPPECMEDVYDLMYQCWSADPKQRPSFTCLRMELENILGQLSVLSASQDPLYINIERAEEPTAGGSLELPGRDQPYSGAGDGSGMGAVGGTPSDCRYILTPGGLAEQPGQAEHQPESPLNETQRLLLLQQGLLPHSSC
As to conditions: at 0.1 µM.

Sequence of Tyrosine-protein kinase Fgr (Homo sapiens) (P09769 2-529 limits assumed): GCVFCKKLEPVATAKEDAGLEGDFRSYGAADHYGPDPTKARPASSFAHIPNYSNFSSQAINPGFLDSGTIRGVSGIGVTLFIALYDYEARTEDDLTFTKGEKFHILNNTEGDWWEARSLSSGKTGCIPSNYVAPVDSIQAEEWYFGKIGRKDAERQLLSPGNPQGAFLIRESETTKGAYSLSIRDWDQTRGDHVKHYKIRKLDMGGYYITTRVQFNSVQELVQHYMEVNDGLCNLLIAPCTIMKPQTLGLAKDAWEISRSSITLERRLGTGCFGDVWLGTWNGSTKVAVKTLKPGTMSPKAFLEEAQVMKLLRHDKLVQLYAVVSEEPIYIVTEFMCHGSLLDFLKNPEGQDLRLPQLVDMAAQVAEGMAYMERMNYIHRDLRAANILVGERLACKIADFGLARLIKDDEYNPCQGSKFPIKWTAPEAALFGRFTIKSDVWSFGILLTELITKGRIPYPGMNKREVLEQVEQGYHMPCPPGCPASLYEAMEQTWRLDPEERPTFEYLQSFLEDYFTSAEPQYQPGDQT
Sequence of Tyrosine-protein kinase Fes/Fps (Homo sapiens) (P07332 whole entry): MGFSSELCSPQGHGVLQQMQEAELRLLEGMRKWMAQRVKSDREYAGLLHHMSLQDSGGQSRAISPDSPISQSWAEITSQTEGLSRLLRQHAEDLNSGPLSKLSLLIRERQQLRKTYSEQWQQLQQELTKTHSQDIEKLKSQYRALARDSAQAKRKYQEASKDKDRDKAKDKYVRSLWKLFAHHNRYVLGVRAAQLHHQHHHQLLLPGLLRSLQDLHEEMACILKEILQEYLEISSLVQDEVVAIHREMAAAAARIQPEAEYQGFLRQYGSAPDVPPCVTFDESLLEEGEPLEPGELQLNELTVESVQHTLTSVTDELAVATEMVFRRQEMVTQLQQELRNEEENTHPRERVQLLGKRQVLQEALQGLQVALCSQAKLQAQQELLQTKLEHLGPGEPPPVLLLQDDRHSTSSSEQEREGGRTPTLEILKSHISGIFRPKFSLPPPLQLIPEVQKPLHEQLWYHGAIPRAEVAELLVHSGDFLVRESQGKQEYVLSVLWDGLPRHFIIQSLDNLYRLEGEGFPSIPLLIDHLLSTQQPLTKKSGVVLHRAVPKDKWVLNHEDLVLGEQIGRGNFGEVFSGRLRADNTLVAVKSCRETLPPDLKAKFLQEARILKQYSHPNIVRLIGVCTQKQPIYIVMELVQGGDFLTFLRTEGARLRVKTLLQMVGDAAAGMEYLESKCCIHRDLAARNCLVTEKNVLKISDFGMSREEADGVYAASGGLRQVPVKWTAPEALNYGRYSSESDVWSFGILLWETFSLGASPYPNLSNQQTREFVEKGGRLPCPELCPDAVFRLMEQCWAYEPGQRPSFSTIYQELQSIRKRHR
Sequence of Tyrosine-protein kinase Fer (Homo sapiens) (P16591 whole entry, looked up): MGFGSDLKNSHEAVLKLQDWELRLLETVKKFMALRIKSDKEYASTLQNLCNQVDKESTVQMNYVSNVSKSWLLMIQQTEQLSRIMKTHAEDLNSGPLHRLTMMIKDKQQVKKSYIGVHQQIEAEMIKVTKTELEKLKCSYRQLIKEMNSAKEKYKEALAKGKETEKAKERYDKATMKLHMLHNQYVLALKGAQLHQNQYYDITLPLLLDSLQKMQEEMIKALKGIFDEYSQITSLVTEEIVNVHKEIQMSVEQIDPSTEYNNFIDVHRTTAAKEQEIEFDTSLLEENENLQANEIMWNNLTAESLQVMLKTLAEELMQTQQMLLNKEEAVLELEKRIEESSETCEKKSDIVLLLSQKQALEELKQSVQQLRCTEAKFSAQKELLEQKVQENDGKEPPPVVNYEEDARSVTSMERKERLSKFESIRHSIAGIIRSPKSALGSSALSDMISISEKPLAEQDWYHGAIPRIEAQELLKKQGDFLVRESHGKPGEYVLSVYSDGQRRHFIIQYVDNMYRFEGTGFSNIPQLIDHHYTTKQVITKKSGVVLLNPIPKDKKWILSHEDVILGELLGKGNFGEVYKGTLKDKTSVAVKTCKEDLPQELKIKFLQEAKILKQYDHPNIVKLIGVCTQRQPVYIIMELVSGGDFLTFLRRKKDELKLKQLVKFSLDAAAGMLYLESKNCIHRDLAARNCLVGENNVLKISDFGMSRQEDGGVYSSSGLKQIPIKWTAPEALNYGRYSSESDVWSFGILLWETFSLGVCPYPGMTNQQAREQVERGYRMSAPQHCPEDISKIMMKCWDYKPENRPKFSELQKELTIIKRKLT
Sequence of Fibroblast growth factor receptor 1 (Homo sapiens) (P11362 22-822 limits assumed): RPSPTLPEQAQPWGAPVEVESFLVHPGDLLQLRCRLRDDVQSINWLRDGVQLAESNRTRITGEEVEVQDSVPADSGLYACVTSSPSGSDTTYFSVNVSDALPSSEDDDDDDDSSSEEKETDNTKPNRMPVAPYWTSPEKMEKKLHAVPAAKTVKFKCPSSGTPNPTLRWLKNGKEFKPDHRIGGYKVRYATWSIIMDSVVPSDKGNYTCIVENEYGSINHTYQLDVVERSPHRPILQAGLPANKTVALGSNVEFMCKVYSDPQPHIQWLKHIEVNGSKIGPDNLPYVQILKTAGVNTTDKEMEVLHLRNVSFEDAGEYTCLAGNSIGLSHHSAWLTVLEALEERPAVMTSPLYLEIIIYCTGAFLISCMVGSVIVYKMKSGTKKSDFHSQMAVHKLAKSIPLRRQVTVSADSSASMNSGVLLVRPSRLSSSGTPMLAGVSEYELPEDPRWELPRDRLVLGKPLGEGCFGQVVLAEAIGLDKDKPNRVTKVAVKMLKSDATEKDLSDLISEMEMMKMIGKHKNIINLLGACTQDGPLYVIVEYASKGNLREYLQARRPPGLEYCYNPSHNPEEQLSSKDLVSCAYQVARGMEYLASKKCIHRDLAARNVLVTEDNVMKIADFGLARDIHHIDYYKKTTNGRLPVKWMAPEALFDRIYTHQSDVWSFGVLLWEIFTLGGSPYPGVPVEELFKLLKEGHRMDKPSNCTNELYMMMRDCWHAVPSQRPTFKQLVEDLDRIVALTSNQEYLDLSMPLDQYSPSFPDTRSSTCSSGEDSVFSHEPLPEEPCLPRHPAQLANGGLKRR
Sequence of Fibroblast growth factor receptor 2 (Homo sapiens) (P21802 22-821 limits assumed): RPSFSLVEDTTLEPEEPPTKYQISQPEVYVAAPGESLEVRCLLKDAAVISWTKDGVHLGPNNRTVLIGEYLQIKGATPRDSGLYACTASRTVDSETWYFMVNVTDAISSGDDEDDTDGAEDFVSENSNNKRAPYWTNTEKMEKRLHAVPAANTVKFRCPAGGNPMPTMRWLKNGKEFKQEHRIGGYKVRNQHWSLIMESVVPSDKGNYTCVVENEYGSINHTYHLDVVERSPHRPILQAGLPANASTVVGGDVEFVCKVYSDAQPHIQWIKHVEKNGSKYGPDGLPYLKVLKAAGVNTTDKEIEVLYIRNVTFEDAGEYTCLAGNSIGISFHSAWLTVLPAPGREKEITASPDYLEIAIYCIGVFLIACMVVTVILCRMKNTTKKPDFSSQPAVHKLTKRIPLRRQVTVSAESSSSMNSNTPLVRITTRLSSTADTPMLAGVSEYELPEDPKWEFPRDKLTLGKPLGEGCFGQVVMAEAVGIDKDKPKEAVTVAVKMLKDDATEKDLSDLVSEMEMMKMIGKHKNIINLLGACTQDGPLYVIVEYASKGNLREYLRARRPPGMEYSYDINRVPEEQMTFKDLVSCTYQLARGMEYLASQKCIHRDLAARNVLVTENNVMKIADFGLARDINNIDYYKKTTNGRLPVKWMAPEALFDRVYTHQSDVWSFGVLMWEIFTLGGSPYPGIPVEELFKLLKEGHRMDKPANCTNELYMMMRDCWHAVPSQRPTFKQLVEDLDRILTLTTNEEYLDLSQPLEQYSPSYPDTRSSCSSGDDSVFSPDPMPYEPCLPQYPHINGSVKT
Sequence of Fibroblast growth factor receptor 4 (Homo sapiens) (P22455 22-802 limits assumed): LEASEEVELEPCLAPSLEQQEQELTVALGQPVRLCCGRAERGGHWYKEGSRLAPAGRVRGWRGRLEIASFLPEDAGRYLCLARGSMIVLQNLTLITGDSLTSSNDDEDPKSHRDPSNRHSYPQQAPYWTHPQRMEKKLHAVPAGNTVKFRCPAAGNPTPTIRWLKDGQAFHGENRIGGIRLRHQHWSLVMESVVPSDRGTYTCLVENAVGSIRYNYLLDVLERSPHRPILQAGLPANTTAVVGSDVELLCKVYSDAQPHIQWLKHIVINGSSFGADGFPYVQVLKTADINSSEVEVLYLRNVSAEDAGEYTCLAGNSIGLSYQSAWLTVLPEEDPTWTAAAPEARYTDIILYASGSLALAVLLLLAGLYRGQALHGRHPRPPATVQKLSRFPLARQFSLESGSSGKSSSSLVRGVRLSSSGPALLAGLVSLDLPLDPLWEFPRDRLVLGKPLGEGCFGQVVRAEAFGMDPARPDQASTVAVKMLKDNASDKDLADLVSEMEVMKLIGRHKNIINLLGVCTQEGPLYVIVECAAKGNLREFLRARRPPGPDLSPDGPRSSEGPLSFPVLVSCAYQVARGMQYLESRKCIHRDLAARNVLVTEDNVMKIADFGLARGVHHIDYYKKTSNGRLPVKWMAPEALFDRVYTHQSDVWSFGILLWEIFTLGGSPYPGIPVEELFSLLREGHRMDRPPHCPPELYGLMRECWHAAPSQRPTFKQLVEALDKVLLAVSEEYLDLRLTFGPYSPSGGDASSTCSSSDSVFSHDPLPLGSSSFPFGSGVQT

The term inhibition denotes the drop in the measured response relative to a control, in per cent. With `COc1ccc(-c2ccncc2)cc1C(N)=O`, the inhibition in assay [1] was 3.22%; in assay [2] it was 2.97%; in assay [3], 3.83%; in [4], 4.37%; in assay [5], 8.58%; in assay [6], 7.42%. For the same compound, the inhibition in assay [7] was 8.69%; in [8], 7.66%; in assay [9], 7.43%; in assay [10] it was 2.74%; in [11] it was 1.48%; in assay [12], 3.69%. The inhibition was 4.6% in assay [13]; 2.23% in assay [14]; 2.25% in assay [15]; 5.04% in [16]; 2.52% in assay [17]; 4.29% in assay [18]. Besides, the results for the inhibition in [19] and in assay [20] were -3.25% and 1.12%, respectively.
For `COc1cc2ncn(-c3cc(O[C@H](C)c4ccccc4Cl)c(C(N)=O)s3)c2cc1OC`, the inhibition was determined as 16.7% in assay [1]; 3.81% in assay [2]; 5.11% in assay [3]; 4.42% in assay [4]; 29.4% in [5]; 12.3% in [6]. The inhibition in [7] was determined as 44.9%; in assay [8], 9.47%; in [10], 3.73%; in assay [11], 8.7%; in assay [12], 8.54%; in assay [13], 17.3%. For the same compound, the inhibition in [14] is 4.8%; in assay [15] it was 26.2%; in assay [16], 6.07%; in assay [17], 24.8%; in [18], 5.85%; in assay [19], -0.12%. For the same compound, in [20], the inhibition is 7.57%.
In the case of `CN(C)c1cc2c(Nc3ccc4nc(Cc5ccccc5)[nH]c4c3)ncnc2cn1`, the inhibition amounted to 10.5% in assay [1]; 3.37% in assay [2]; 3.11% in [3]; 8.38% in assay [4]; 15.2% in assay [5]; 5.58% in assay [6]. Also, the inhibition in assay [7] was determined as 10.4%; in assay [8], 7.84%; in [9], 11.4%; in [10], 2.81%; in [11] it was 13.5%; in assay [12], 17.2%. Moreover, the inhibition in assay [13] is 42.2%; in assay [14] it was 3.21%; in assay [15], 11.2%; in assay [16], 0.49%; in [17] it was 0.52%; in assay [18] it was -0.65%. In addition, the inhibition in [19] was -7.84%; in [20], 3.2%.
In the case of `COC(=O)Nc1nc2cc(Oc3ccc(NC(=O)Nc4cccc(C(=O)O)c4)cc3)ccc2[nH]1`, the inhibition in assay [1] was 2.49%; in assay [2], -0.49%; in assay [3], 0.5%; in assay [4] it was -4.37%; in assay [5], -2.27%; in assay [6] it was -3.37%. The inhibition in assay [7] was 5.77%; in [8], -1.47%; in assay [9] it was 11.9%; in assay [10], -6.8%; in [11], -1.22%; in [12] it was 3.78%. Moreover, the inhibition was 6.34% in [13]; 3.38% in assay [14]; 8.22% in assay [15]; 1.16% in [16]; 5.75% in assay [17]; 3.31% in assay [18]. Also, the inhibition in [19] was -0.42%; in [20] it was 0.5%.
For the compound `CS(=O)(=O)Nc1ccc(N/C=C2\C(=O)Nc3ccccc32)cc1`, the inhibition in assay [1] was 5.06%; in assay [2], -2.08%; in assay [3] it was -1.95%; in assay [4], -1.9%; in assay [5], 5.82%; in [6], 1.04%. For the same compound, the inhibition in [7] turned out to be 27.1%; in assay [8], 1.57%; in assay [9], 25.5%; in assay [10] it was 2.33%; in assay [11] it was 5.07%; in assay [12], 1.13%. The inhibition amounted to 15% in assay [13]; 4.31% in assay [14]; 20.8% in assay [15]; 18.4% in [16]; 74.1% in assay [17]; 18.7% in assay [18]. For the same compound, the values for the inhibition in [19] and in assay [20] were 9.24% and -2.18%, respectively.
Turning to `COc1cc2ncn(-c3cc(O[C@@H](C)c4ccccc4Cl)c(C(N)=O)s3)c2cc1OC`, the inhibition in [1] came to 8.42%; in assay [2] it was 3.85%; in assay [3] it was 2.83%; in [4] it was 2.01%; in assay [5] it was 17.2%; in [6], 7.05%. In addition, the inhibition in [7] was found to be 21.9%; in assay [8], 6.87%; in assay [9] it was 24.3%; in assay [10], 0.49%; in assay [11], 2.7%; in assay [12], 5.04%. The inhibition in assay [13] is 32.2%; in assay [14] it was 4.55%; in assay [15], 13.3%; in [16] it was 5.29%; in assay [17], 3.2%; in [18], -3.12%. Besides, the results for the inhibition in assay [19] and in assay [20] were -4.63% and 2.45%, respectively.
`CNC(=O)c1cncc(/C=C/c2c(Cl)cccc2Cl)c1`: the inhibition was 5.39% in [1]; 2.89% in assay [2]; 4.62% in assay [3]; 1.94% in assay [4]; -1.56% in [5]; 3.82% in assay [6]. Also, the inhibition in assay [7] was 7.15%; in [8], 5.62%; in [9], 1.39%; in assay [10], 1.14%; in assay [11], 1.17%; in [12], 3.11%. Also, the inhibition in assay [13] is 21.3%; in assay [14], 0.03%; in [15], 4.61%; in [16], -0.33%; in [17], 2.17%; in assay [18] it was -3.3%. In addition, the results for the inhibition in assay [19] and in assay [20] were -3.44% and 1.91%, respectively.
